Our source for the z-score values is PubChem BioAssay.

This test can be described thus: compound effects on differentiated 3T3-L1 adipocyte viability – cell-based, 3T3-L1 adipocytes, calcein-AM fluorescence, 48 h, basal, profiling panel (AID 1163). Also: test concentration not given here. As to conditions: 3T3-L1 adipocytes viability, higher = more signal.
Turning to `COC(=O)c1c(CC[C@@H](CO)NC(=O)N2CCC[C@H]2Cn2cc(-c3ccccn3)nn2)oc(C(C)=O)c1C(=O)OC`, the z-score is 1.
With `CCN(CC)c1ccc(N2CC=CC34O[C@@H]5/C=C\CCCOC(=O)C5[C@H]3C(=O)N(CCO)[C@@H]4C2=O)cc1` (stereo partly specified) the figure was 0.327.
For the molecule `CCOC(=O)C1=CCC(c2ccccc2)N(S(=O)(=O)CC[Si](C)(C)C)C1` (stereo unspecified), the z-score was -0.047.
To `NCCCCCNC(=O)[C@@H]1C[C@@H]2C(=O)NCC(=O)N2[C@@H]1c1ccc(O)cc1` belongs -0.366; to `CC(C)(C)OC(=O)CC[C@]1(C(=O)O)N=C(c2ccc(OCCCO)cc2)O[C@H]1c1ccccc1N=[N+]=[N-]`, -0.598.
With `O=C1C2C=CC(C(O)C(c3ccccc3)c3ccccc3)N(n3cnnc3)C2C(=O)N1Cc1ccccc1` (stereo unspecified), the z-score was 0.0304.
Regarding `COc1ccc([Si](C)(C)[C@H]2[C@H](CCn3cc([C@H](O)c4ccccc4)nn3)O[C@@]3(C(=O)N(Cc4cccc(N5CCOC5=O)c4)c4ccccc43)[C@@H]2C)cc1`, the z-score is 0.283.
To `COCCOC(=O)N1C(=O)[C@@]2(c3cc(C#Cc4ccc(OC)cc4)ccc31)[C@H](C(N)=O)[C@H]1C(=O)O[C@H](c3ccccc3)[C@H](c3ccccc3)N1[C@@H]2c1ccccc1OCCO` belongs 1.18; to `CC(CO)N1C(=O)[C@@H]2C3C(=O)OCCC/C=C\[C@H]3OC23C=CCN(c2ccc4ccccc4c2)C(=O)[C@@H]13` (stereo partly specified), -0.0935; to `O=C1NC(=O)C2C1C=CC(C(O)C(c1ccccc1)c1ccccc1)N2Nc1ccc(Cl)cc1Cl` (stereo unspecified), 0.205.
`CC(=O)n1cc(C(O)C2C=CC3C(=O)N(C)C(=O)C3N2Nc2ccccc2)c2ccccc21` (stereo unspecified): the z-score was -0.652.
